Measurements as given in PubChem BioAssay (NCI).
The panel holds about 83,000 compounds, 20% with a hit somewhere; the sample as a whole holds those more often.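 Single-dose data. Exposure time 48 hours. Values below 10 considered active.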 A number with no mark means an inactive call. Active and inactive are the calls of the source.

Legend:
Experiment in all cases: NCI-60 one-dose screen, 48 h (100 = growth as untreated, 0 = no growth, -100 = all killed)
Details in all cases: 10 µM
[1] = tested on: SR leukemia
[2] = tested on: RPMI-8226 leukemia
[3] = tested on: OVCAR-8 ovarian
[4] = tested on: OVCAR-4 ovarian
[5] = tested on: SK-OV-3 ovarian
[6] = tested on: IGROV1 ovarian
[7] = tested on: OVCAR-3 ovarian
[8] = tested on: HS 578T breast
[9] = tested on: NCI/ADR-RES ovarian
[10] = tested on: T-47D breast
[11] = tested on: BT-549 breast
[12] = tested on: MDA-MB-435 melanoma
[13] = tested on: MCF7 breast
[14] = tested on: HCT-116 colon
[15] = tested on: HCC-2998 colon
[16] = tested on: KM12 colon
[17] = tested on: OVCAR-5 ovarian
[18] = tested on: SW-620 colon

Structure (SMILES) | growth [1] [%] | growth [2] | growth [3] [%] | growth [4] [%] | growth [5] [%] | growth [6] [%] | growth [7] | growth [8] | growth [9] [%] | growth [10] | growth [11] [%] | growth [12] | growth [13] | growth [14] | growth [15] [%] | growth [16] | growth [17] [%] | growth [18] [%]
Cc1ccc(-c2cc(C(=O)Nc3ccc(S(=O)(=O)N4CCCCC4)cc3)[nH]n2)c(O)c1 | 14.9 | 43.3% | 58.7 | 38.5 | 94.1 | 68.8 | 55.3% | 79.4% | 59.9 | 33.8% | 67.4 | 61.3% | 46.8% | 43.5% | 68.8 | 45.1% |  | 
N#Cc1ccc(-n2cnc(NC(=O)[C@H]3CCN(C#N)C3)c2)cc1 |  | 16.2% | 15.5 | 28.9 | 62.5 | 20.8 | 11.4% | 19.2% | 36.6 | -9.28% (active) | 18.5 | 16.2% | 4.82% (active) | 5.34% (active) | 38.5 | 8.31% (active) | 23.8 | 16.6
CCOC(=O)Nc1ccc2c(c1)C(=O)N(CCOC)c1ccccc1O2 |  | 22.2% | 52.8 | 62.1 | 37.3 | 57.8 | 8.46% (active) | 44.4% | 24.1 | 30.5% | 52.8 | -14.2% (active) | 14.4% | 24.4% | 55.3 | 23% | 87.9 | 32
CN1CCN(c2nc(-c3cccnc3)nc3sc4c(c23)CCCCCC4)CC1 |  | 80.6% | 95.1 | 80.8 | 97.2 | 102 | 95.8% | 85.3% | 89.3 | 77.4% | 95.3 | 98.4% | 88.2% | 85.3% | 56.7 | 100% | 104 | 102
CC(CNC(Cc1ccccc1)c1ccccc1)NC(Cc1ccccc1)c1ccccc1 (stereo not given) |  | -34.6% (active) | 49.5 | 31.7 | 81.7 | 39 | 47.3% | 75.2% | 50 | 14.6% | 60.9 | 63.4% | 8.12% (active) | 13.2% | 20.1 | 22.2% | 46.3 | 26.4
CC(C)=C1CCC(C)C/C1=N\N=C(N)N (stereo not given) |  | 96.7% | 104 | 107 | 106 | 98.6 | 113% | 105% | 101 | 97.4% | 107 | 101% | 92.4% | 102% | 109 | 107% | 110 | 103
C/C(=N/NC(=O)c1sc(=S)n(C)c1N)c1cc2cc(Cl)ccc2o1 |  | 87.3% | 14.3 | 117 | 102 | 51.6 | 110% | 5.99% (active) | 104 | 80.4% | 113 | 95.7% | 82.7% | 103% |  | 88.2% |  | 44.3
CCc1nn2c(-c3cc(OC)c(OC)c(OC)c3)c(-c3cc(OC)c(OC)c(OC)c3)nc2s1 |  | 71.3% | 95.6 | 72.6 | 59.5 | 88.8 | 93.4% | 37.1% | 81.7 | 81.4% | 89.6 | 83.4% | 57.4% | 71.8% | 102 | 100% | 90 | 86.3
COc1ccc(-c2nsc3c2NC(=O)CC3c2ccc(Cl)cc2)cc1 (stereo not given) |  | 72.2% | 90.2 | 99.8 | 86.9 | 77.6 | 93.2% | 95.3% | 81.1 | 69.1% | 73.5 | 81% | 88.4% | 85.8% | 93.2 | 82.7% | 100 | 103
